Assay results as given in PubChem BioAssay AID1159580 (chemical genetic matrix, 2015).
Out of some 5,500 compounds screened, about 2,000 (36%) were called active. Roughly 18% stayed inconclusive and do not appear here. No stated cut-off is given here; in the data, active means normalized growth mostly below about 0.91 (no sharp cut-off); inconclusive means no clear call, values can overlap the other calls; inactive means mostly above about 0.92. This is one part of the list.

Assay: chemical genetic growth profiling, strain panel (AID 1159580);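 further: tested at 20 µM; growth read once vehicle control cultures reached saturation at 30 °C; 1 = growth at the plate median or of vehicle wells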
Details: S. cerevisiae deletion strains, growth OD

Measured: normalized growth

NCCCCNS(=O)(=O)c1cccc2c(Cl)cccc12
inactive: locus YAL013W, strain DEP1, stronger effect = lower value 1.01 | locus YAL040C, strain CLN3, stronger effect = lower value 1.02 | locus YDR363W, strain ESC2, stronger effect = lower value 1.01 | locus YER002W, strain NOP16, stronger effect = lower value 1.01 | locus YGR078C, strain PAC10, stronger effect = lower value 1.01 | locus YGR229C, strain SMI1, stronger effect = lower value 1.04 | locus YJR075W, strain HOC1, stronger effect = lower value 0.989 | locus YMR263W, strain SAP30, stronger effect = lower value 1.01 | locus YNL153C, strain GIM3, stronger effect = lower value 0.993 | locus YNL175C, strain NOP13, stronger effect = lower value 1 | locus YNL197C, strain WHI3, stronger effect = lower value 1 | locus YNL224C, strain SQS1, stronger effect = lower value 0.995 | locus YOR083W, strain WHI5 (second series), stronger effect = lower value 1.02 | locus YPL055C, strain LGE1, stronger effect = lower value 1.01

N=c1ccc2nc3c(Cl)c4c(c(Cl)c3oc-2c1S(=O)(=O)O)Nc1ccc(N)c(S(=O)(=O)O)c1O4
inactive: locus YAR019C, strain CDC15, stronger effect = lower value 1.01 | locus YBL105C, strain PKC1, stronger effect = lower value 1.01 | locus YBR135W, strain CKS1, stronger effect = lower value 1.01 | locus YBR136W, strain MEC1, stronger effect = lower value 1.01 | locus YBR160W, strain CDC28, stronger effect = lower value 1.01 | locus YDL017W, strain CDC7, stronger effect = lower value 1.02 | locus YDL028C, strain MPS1, stronger effect = lower value 1.01 | locus YDL101C, strain DUN1, stronger effect = lower value 1.01 | locus YDL108W, strain KIN28, stronger effect = lower value 1.01 | locus YDL132W, strain cdc53, stronger effect = lower value 1 | locus YDL214C, strain PRR2, stronger effect = lower value 1.02 | locus YDR052C, strain DBF4, stronger effect = lower value 1.01 | locus YDR054C, strain cdc34, stronger effect = lower value 1 | locus YDR226W, strain ADK1, stronger effect = lower value 0.993 | locus YDR477W, strain SNF1, stronger effect = lower value 1.01 | locus YER123W, strain YCK3, stronger effect = lower value 1.01 | locus YER133W, strain GLC7, stronger effect = lower value 0.992 | locus YFL009W, strain cdc4, stronger effect = lower value 0.997 | locus YFL029C, strain CAK1, stronger effect = lower value 1 | locus YFR003C, strain YPI1, stronger effect = lower value 1.01 | locus YFR019W, strain FAB1, stronger effect = lower value 0.993 | locus YFR028C, strain CDC14, stronger effect = lower value 1.01 | locus YGR040W, strain KSS1, stronger effect = lower value 1.02 | locus YGR052W, strain FMP48, stronger effect = lower value 1.09 | locus YGR092W, strain DBF2, stronger effect = lower value 1.03 | locus YHR030C, strain SLT2, stronger effect = lower value 0.962 | locus YHR079C, strain IRE1, stronger effect = lower value 0.995 | locus YHR082C, strain KSP1, stronger effect = lower value 1.16 | locus YHR205W, strain SCH9, stronger effect = lower value 1 | locus YIL147C, strain SLN1, stronger effect = lower value 1.01 | locus YJL095W, strain BCK1, stronger effect = lower value 1.06 | locus YJL128C, strain PBS2, stronger effect = lower value 1 | locus YJL157C, strain FAR1, stronger effect = lower value 0.994 | locus YJR016C, strain ILV3, stronger effect = lower value 1.02 | locus YJR066W, strain TOR1 (second series), stronger effect = lower value 0.981 | locus YJR066W, strain TOR1, stronger effect = lower value 1.14 | locus YKL048C, strain ELM1, stronger effect = lower value 1.01 | locus YKL067W, strain YNK1, stronger effect = lower value 1.01 | locus YKL101W, strain HSL1, stronger effect = lower value 1.02 | locus YKL193C, strain SDS22, stronger effect = lower value 1.01 | locus YKL203C, strain TOR2, stronger effect = lower value 1.06 | locus YLR113W, strain HOG1, stronger effect = lower value 1.06 | locus YLR133W, strain CKI1, stronger effect = lower value 1.01 | locus YLR403W, strain SFP1, stronger effect = lower value 0.975 | locus YML070W, strain DAK1, stronger effect = lower value 1.02 | locus YMR001C, strain CDC5, stronger effect = lower value 1.01 | locus YMR205C, strain PFK2 (second series), stronger effect = lower value 1.02 | locus YMR277W, strain FCP1, stronger effect = lower value 1.01 | locus YNL006W, strain LST8, stronger effect = lower value 1 | locus YNL020C, strain ARK1, stronger effect = lower value 1.02 | locus YNL161W, strain CBK1, stronger effect = lower value 0.998 | locus YNL183C, strain NPR1, stronger effect = lower value 1.11 | locus YNL207W, strain RIO2, stronger effect = lower value 1.02 | locus YNL222W, strain SSU72, stronger effect = lower value 1.01 | locus YNL307C, strain MCK1 (second series), stronger effect = lower value 1.01 | locus YOL078W, strain AVO1, stronger effect = lower value 1.01 | locus YOL136C, strain PFK27, stronger effect = lower value 1 | locus YOR061W, strain CKA2, stronger effect = lower value 1.02 | locus YOR119C, strain RIO1, stronger effect = lower value 1.08 | locus YOR231W, strain MKK1, stronger effect = lower value 1.04 | locus YOR329C, strain SCD5, stronger effect = lower value 1.01 | locus YPL031C, strain PHO85, stronger effect = lower value 1.01 | locus YPL153C, strain RAD53, stronger effect = lower value 1.01 | locus YPL204W, strain HRR25, stronger effect = lower value 1 | locus YPL209C, strain IPL1, stronger effect = lower value 1.01 | locus YPL256C, strain CLN2, stronger effect = lower value 0.998 | locus YPR025C, strain CCL1, stronger effect = lower value 1.01 | locus YPR106W, strain ISR1, stronger effect = lower value 1.02 | locus YPR111W, strain DBF20, stronger effect = lower value 1 | strain NNK1, stronger effect = lower value 1.03 | strain TSCII, stronger effect = lower value 1
